30 molecules from PubChem BioAssay AID1347172 (National Center for Advancing Translational Sciences (NCATS), 2019) can be followed below.

The structures appear in SMILES notation. Results filed as inconclusive are left out. Active and inactive are the calls of the source. Calls come from the whole dose curve; as a rule, active = well fitted inhibition curve with a large enough effect; inconclusive = small, poorly fitted or top-dose-only effect; inactive = flat fitted curve, though single readings scatter.

The assay in a line: Secondary qRT-PCR qHTS assay for selected Zika virus inhibitors. The note with it: Vero cells ZIKV infection, NS5 RNA qRT-PCR, 24 h; series mostly up to 32.6 µM; activity change, negative = inhibition: at the top concentration. The source says:
Assay Submitters (PI): Avindra Nath, Ph.D., National Institute of Neurological Disorders and Stroke (NINDS), Bethesda, MD Radhakrishnan Padmanabhan, Ph.D., Georgetown University (GU), Washington D.C. Zika Virus causes congenital defects, including microcephaly and is associated with Guillain-Barre syndrome, eningoencephalitis and myelitis in infected adult. […] Using a target-based approach, we hope to establish a screening paradigm to uncover novel, cell-active NS2B-NS3 protease (Zika Virus) specific inhibitors from NCATS' collection of small molecules using qHTS. […] Four assay panel was created to identify potential Zika Virus inhibitors. Namely, (1) GU unlinked NS2B-NS3 AMC tagged protease qHTS, (2) GU unlinked NS2B-NS3 Rhodamine tagged protease qHTS, (3) NINDS linked NS2B-NS3 AMC tagged protease qHTS, (4) NINDS linked NS2B-NS3 Rhodamine tagged protease qHTS. Inhibitors of the Zika virus primary screens are confirmed using qRT-PCR secondary assays, qRT-PCR mCherry orthogonal assay, and qRT-PCR viability counterscreen. Early Translation Branch (ETB) National Center for Advancing Translational Sciences (NCATS), Rockville, MD National Institute of Health (NIH), Bethesda, Maryland
384-well ZIKV qRT-PCR Assay: Vero cells were treated with the indicated compounds at different concentrations, infected with ZIKV (MOI=1) and incubated at 37 degrees C for 3 hours to permit virus invasion. After 3 hr, supernatant was removed, and cells were washed once to remove extracellular virus. After a further 21 hr incubation, infected cells were washed three times with cold PBS (4 degrees C). Plates were then process using the TaqmanGene Expression Cells-to-Ct Kit (ThermoFisher Scientific) following the manufactures protocol. Primers directed to the NS5 sequence (F-[…]; R-GCTCGGCCAATCAGTTCA) along with Taqman probe (FAM-[…]-BHQ; Biosearch Technologies) were used to quantify drug inhibition of viral load. Reactions were run at initial 95 degrees C for 10 min, then 40 cycles of 95 degrees C for 20 sec and 60 degrees C for 40 sec using a LightCycler 480 (Roche). Relative viral copy numbers were generated by normalizing to cells treated with vehicle.
Background: Real-time PCR tracks product formation cycle by cycle.
Take `C/C(=C\c1ccc(C(=O)O)cc1)c1ccc2c(c1)C(C)(C)CCC2(C)C`: the Potency was 12.6 µM (active).

`CCOc1c2c(c(OCC)c3ccccc13)C(=O)N(c1ccc(CC(=O)NS(=O)(=O)c3ccccc3)cc1)C2`: the “activity change, negative = inhibition” value was 10.7% (inactive).

On to `COc1c(C)c2c(c(O)c1C/C=C(\C)CCC(=O)O)C(=O)OC2`, for which the “activity change, negative = inhibition” value was -10.2% (inactive).

On to `CCCCCCCOc1cc2c(cc1/C(C)=C/c1ccc(C(=O)O)cc1)C(C)(C)CCS2(=O)=O`, for which the Potency is 14.1 µM (active).

For the molecule `O=C(O)c1cccc(-c2ccc(-c3cn(C(=O)N4CCCCC4Cc4ccccc4)nn3)cc2)c1` (stereo not given), the “activity change, negative = inhibition” value was -2.59% (inactive).

Turning to `Cc1ccc([C@@H]2CC=C(C(=O)O)[C@H](c3ccc(C(C)(C)C)cc3)N2S(=O)(=O)c2ccc(C)cc2)cc1`, the “activity change, negative = inhibition” value is -24.8% (inactive).

Take `CCOC(=O)c1ccc(N2C(=O)c3n[nH]c(-c4cccs4)c3C2c2ccc(C(C)(C)C)cc2)cc1` (stereo not given): the Potency was 3.55 µM (active).

`O=C(O)Cn1nnc(-c2cc(N3CCC(Oc4cc(F)ccc4Br)CC3)no2)n1`: the “activity change, negative = inhibition” value was -7.81% (inactive).

As for `O=C1NC(=O)/C(=C/c2cccc(C(F)(F)F)c2)S1`, the “activity change, negative = inhibition” value is -8.11% (inactive).

`CC(C)c1onc(-c2c(Cl)cccc2Cl)c1COc1ccc(/C=C/c2cccc(C(=O)O)c2)c(Cl)c1`: the Potency was 11.2 µM (active).

Consider `COc1cc(/C=C/c2ccccc2)c(C(=O)O)c(O)c1CC=C(C)C`, for which the “activity change, negative = inhibition” value was -2.8% [at 21.8 µM] (inactive).

In the case of `O=S(=O)(O)c1ccc2cc(N=Nc3cc(S(=O)(=O)O)c4cccnc4c3O)ccc2c1`, the “activity change, negative = inhibition” value is 4.54% (inactive).

For `CC(C)c1cc(C(C)C)c(CC(=O)NS(=O)(=O)Oc2c(C(C)C)cccc2C(C)C)c(C(C)C)c1`, the Potency was 10 µM (active).

Consider `N#CC1(c2cccc(C(=O)Nc3cc(Oc4ccc5nc(NC(=O)C6CC6)sc5n4)ccc3F)c2Cl)CC1`, for which the “activity change, negative = inhibition” value is 3.94% (inactive).

Turning to `CC(C)C[C@H](C(=O)O)c1cc(-c2ccc(C(F)(F)F)cc2)cc(-c2ccc(C(F)(F)F)cc2)c1`, the Potency was 12.6 µM (active).

Consider `O=C(O)Cc1cc(I)c(Oc2ccc(O)c(I)c2)c(I)c1`, for which the “activity change, negative = inhibition” value is -13.6% (inactive).

In the case of `CC(C)(Sc1ccc(CCN(CCCCC2CCCCC2)C(=O)NC2CCCCC2)cc1)C(=O)O`, the “activity change, negative = inhibition” value was -24.8% (inactive).

In the case of `CN(C)[C@@H]1C(=O)C(C(N)=O)=C(O)[C@@]2(O)C(=O)C3=C(O)c4c(O)ccc(Cl)c4[C@@H](O)[C@H]3C[C@@H]12`, the “activity change, negative = inhibition” value was -4.42% (inactive).

In the case of `Cc1ccn(-c2ccc(-c3ncco3)cc2)c(=O)c1-c1ccc2nc(N)ncc2c1`, the “activity change, negative = inhibition” value is -6.39% (inactive).

For the molecule `O=C1NC(=O)/C(=C/c2ccc3c(c2)OC(F)(F)O3)S1`, the “activity change, negative = inhibition” value is 2.32% (inactive).

`C=C1c2cccc(O)c2C(O)=C2C(=O)[C@]3(O)C(O)=C(C(N)=O)C(=O)[C@@H](N(C)C)[C@@H]3[C@@H](O)[C@H]12`: the Potency entry was “inactive”.

On to `CC(C)(O)c1ccccc1CC[C@@H](SCC1(CC(=O)O)CC1)c1cccc(/C=C/c2ccc3ccc(Cl)cc3n2)c1`, for which the “activity change, negative = inhibition” value is 2.54% (inactive).

Regarding `O=C(O)/C=C/c1ccc(-c2ccc(O)c(C34CC5CC(CC(C5)C3)C4)c2)cc1`, the Potency is 10 µM (active).

Take `N#CC1C(=O)Nc2scc(-c3ccc(-c4ccccc4O)cc3)c2C1=O` (stereo not given): the “activity change, negative = inhibition” value is -0.434% (inactive).

Turning to `Cc1ccc2nc(NS(=O)(=O)c3ccc(Cl)cc3)c(Nc3ccc(C(=O)O)cc3)nc2c1`, the “activity change, negative = inhibition” value is -7.87% (inactive).

`CC1CCN(C(c2ccc(F)cc2)c2ccc(C(C)C(=O)O)cc2-c2ccc(C(F)(F)F)cc2)CC1` (stereo not given): the Potency was 14.1 µM (active).

As to `COc1cc(C(=O)O)ccc1NC(=O)[C@@H]1N[C@@H](CC(C)(C)C)[C@](C#N)(c2ccc(Cl)cc2F)[C@H]1c1cccc(Cl)c1F`, the Potency was 12.6 µM (active).

For the molecule `COc1ccccc1-c1cccc(-c2c(O)c3cc(C#N)c(Cl)cc3[nH]c2=O)c1`, the “activity change, negative = inhibition” value was -5.94% (inactive).

With `Cc1nc(C2CCCCC2)c(-c2ccc(S(N)(=O)=O)c(F)c2)o1`, the “activity change, negative = inhibition” value is -1.51% (inactive).

Turning to `O=C(O)Cc1cccc(OCCCN(Cc2cccc(C(F)(F)F)c2Cl)CC(c2ccccc2)c2ccccc2)c1`, the Potency was 14.1 µM (active).
